Records with an inconclusive call do not appear. Active and inactive are the calls of the source. Calls come from the whole dose curve; as a rule, active = well fitted curve in the direction sought with a large enough effect; inconclusive = small, poorly fitted or top-dose-only effect, or another doubt; inactive = no such curve, though single readings can be large; an effect the other way counts as inactive or inconclusive.
What was measured:
[1] = target: Luciferin 4-monooxygenase (Photinus pyralis) (UniProt P08659); test: Biochemical firefly luciferase enzyme assay for NPC (AID 624030);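 note: purified P. pyralis luciferase at 10 nM with luciferin and ATP substrate; nearly all actives have a fitted effect of over 70% in size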; settings: purified P. pyralis luciferase, luminescence, 5 min; series mostly up to 58.6 µM
Sequence of Luciferin 4-monooxygenase (Photinus pyralis) (P08659 whole entry, looked up): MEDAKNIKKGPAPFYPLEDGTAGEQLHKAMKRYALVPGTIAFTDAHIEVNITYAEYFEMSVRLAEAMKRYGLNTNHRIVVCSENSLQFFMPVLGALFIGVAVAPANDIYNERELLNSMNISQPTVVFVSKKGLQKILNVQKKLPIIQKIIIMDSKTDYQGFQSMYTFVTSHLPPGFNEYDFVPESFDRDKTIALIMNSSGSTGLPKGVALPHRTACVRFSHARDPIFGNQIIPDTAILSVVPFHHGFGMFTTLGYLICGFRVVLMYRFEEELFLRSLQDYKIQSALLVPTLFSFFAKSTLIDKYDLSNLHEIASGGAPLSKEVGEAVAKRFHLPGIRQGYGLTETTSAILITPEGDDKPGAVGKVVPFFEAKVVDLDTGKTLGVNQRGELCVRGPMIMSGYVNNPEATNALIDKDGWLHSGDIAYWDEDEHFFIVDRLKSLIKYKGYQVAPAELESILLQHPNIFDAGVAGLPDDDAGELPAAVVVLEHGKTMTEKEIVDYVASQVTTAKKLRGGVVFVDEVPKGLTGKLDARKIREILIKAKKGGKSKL
Method in brief: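 Direct inhibition of firefly luciferase enzyme (10 nM final, 50 mM Tris Acetate) assessed by luminescence within 5 minutes. Percent activity scaled between DMSO and PTC124 positive control, with concentration-effect curves classified by fit quality and response.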

[2] = S16 Schwann cell viability assay (CellTiter-Glo assay) (AID 624031); settings: S16 rat Schwann cells viability, 24 h; series mostly up to 57.5 µM;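 note: native untransfected S16 rat Schwann cells; nearly all actives have a fitted effect of over 70% in size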
Method in brief: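 Counter-screen for cytotoxicity: parental S16 rat Schwann cells lacking the PMP22 reporters, treated 24 h with compound, viability from cellular ATP by CellTiter-Glo luminescence, normalized to DMSO (0%) and no-cell wells.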

[3] = S16 Schwann cell PMP22 intronic element firefly luciferase assay (AID 624032); settings: S16 rat Schwann cells, PMP22 element FLuc, 24 h; series mostly up to 57.5 µM; note: nearly all actives have a fitted effect of over 30% in size
Method in brief: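 Luciferase reporter of PMP22 intronic-element expression in stably transfected S16 rat Schwann cells, read by ONE-Glo luminescence after 24 h compound exposure at 37 C. Activity scaled between DMSO (0%) and positive-control PTC124; concentration-effect curves quality-classified.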

[4] = system: CP215; test: qHTS profiling for inhibitors of Plasmodium falciparum proliferation (AID 504749); note: nearly all actives have a fitted effect of over 60% in size; settings: P. falciparum in erythrocytes, SYBR Green DNA, 72 h; series mostly up to 28.7 µM
Method in brief: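 Three-day growth assay of blood-stage parasites in erythrocytes (0.3% parasitemia, 2.5% hematocrit) at 37 C, 5% CO2, quantified by SYBR Green DNA staining after overnight detergent lysis.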

Measured: Potency

CN1[C@H]2CC(OC(=O)[C@H](CO)c3ccccc3)C[C@H]1[C@H]1O[C@H]12 (some centres undefined)
inactive: all assays above
